Compounds without any hit were thinned out: in the full panel of roughly 83,000, 20% have a hit.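 A percent growth of 40 corresponds to 60% growth inhibition; 0 means no net growth; -100 means all cells died. Active threshold: below 10.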 Activity calls are given as the source filed them.
Key:
Assay in all cases: NCI-60 one-dose screen, 48 h (100 = growth as untreated, 0 = no growth, -100 = all killed)
Conditions in all cases: 10 µM unless noted
NCI-H23 lung = system: NCI-H23 lung
NCI-H226 lung = system: NCI-H226 lung
NCI-H322M lung = system: NCI-H322M lung
HOP-62 NSCLC = system: HOP-62 NSCLC
NCI-H460 lung = system: NCI-H460 lung
HOP-92 NSCLC = system: HOP-92 NSCLC
NCI-H522 lung = system: NCI-H522 lung
A549/ATCC NSCLC = system: A549/ATCC NSCLC
786-0 renal = system: 786-0 renal
COLO 205 colon = system: COLO 205 colon

Measured: growth

N#Cc1c(-c2ccccc2)c(C#N)c2c(C#N)c(N)nn2c1N
inactive: NCI-H23 lung 72.2% | NCI-H226 lung 74% | NCI-H322M lung 83.5% | HOP-62 NSCLC 40.2% | NCI-H460 lung 19.7% | HOP-92 NSCLC 27.1% | NCI-H522 lung 13.1% | A549/ATCC NSCLC 38.7% | 786-0 renal 53.4% | COLO 205 colon 29.4%

O=C(Nc1cccnc1Nc1ccc(Cl)cc1)c1cn(Cc2ccc(F)cc2)nn1
inactive: NCI-H23 lung 99.4% | NCI-H226 lung 94.2% | NCI-H322M lung 98.5% | HOP-62 NSCLC 112% | NCI-H460 lung 107% | HOP-92 NSCLC 102% | NCI-H522 lung 91.1% | A549/ATCC NSCLC 103% | 786-0 renal 86.9% | COLO 205 colon 124%

Cn1ncc2ccc(-c3nc(-c4ccccc4)[nH]c3-c3n[nH]c(=O)n3C3CC3)cc21
inactive: NCI-H23 lung 93.7% | NCI-H226 lung 97.7% | NCI-H322M lung 111% | HOP-62 NSCLC 95.1% | NCI-H460 lung 99.4% | HOP-92 NSCLC 61.3% | NCI-H522 lung 81.5% | A549/ATCC NSCLC 93.7% | 786-0 renal 88.8% | COLO 205 colon 109%

O=C(N/N=C/c1ccc([N+](=O)[O-])cc1)c1ccc2nc(-c3ccc(Cl)cc3)[nH]c2c1
inactive: NCI-H23 lung 16.2% | NCI-H226 lung 54.8% | NCI-H322M lung 70.1% | HOP-62 NSCLC 44.8% | HOP-92 NSCLC 59.7% | NCI-H522 lung 33% | A549/ATCC NSCLC 34.5% | 786-0 renal 49%
active: NCI-H460 lung 5.44% | COLO 205 colon 2.28%

CCN(CC)CCOc1nc2c3ccc(Cl)cc3nn2c2ccccc12
inactive: NCI-H23 lung 34.5% | NCI-H226 lung 47.1% | NCI-H322M lung 29.2% | HOP-62 NSCLC 42.3% | NCI-H460 lung 11.4% | NCI-H522 lung 27.9% | A549/ATCC NSCLC 16.3% | 786-0 renal 23.6%
active: HOP-92 NSCLC -3.36% | COLO 205 colon 4.4%

COc1ccc2c(c1)c(-c1nonc1-c1c[nH]c3ccc(Br)cc13)cn2C
inactive: NCI-H23 lung 55.6% | NCI-H226 lung 84.6% | NCI-H322M lung 55.8% | HOP-62 NSCLC 29.6% | NCI-H460 lung 23.7% | HOP-92 NSCLC 75.6% | NCI-H522 lung 11.3% | A549/ATCC NSCLC 28.1% | 786-0 renal 58.6% | COLO 205 colon 23.9%

Cc1ccc(C(=O)c2ccc(CC(=O)N/N=C/c3ccc(O)cc3O)n2C)cc1
inactive: NCI-H23 lung 42.4% | NCI-H226 lung 65.7% | NCI-H322M lung 38% | HOP-62 NSCLC 40.6% | NCI-H460 lung 21.1% | HOP-92 NSCLC 83.1% | NCI-H522 lung 55.5% | A549/ATCC NSCLC 46.6% | 786-0 renal 43.4% | COLO 205 colon 41.8%

Cc1ccc(-c2csc(NC(=O)N3CCN(c4cc5c(cc4F)c(=O)c(C(=O)O)cn5C4CC4)CC3)n2)cc1
active: NCI-H23 lung 4.84% | NCI-H322M lung 9.12% | HOP-92 NSCLC -12.6% | NCI-H522 lung -5.07%
inactive: NCI-H226 lung 14.5% | HOP-62 NSCLC 12.6% | NCI-H460 lung 19.6% | A549/ATCC NSCLC 11.1% | 786-0 renal 28.9% | COLO 205 colon 11.9%

Cc1cccc(-n2c(C)nc3ccc(N4CCCNC4=O)cc3c2=O)c1
inactive: NCI-H23 lung 98.5% | NCI-H226 lung 96.5% | NCI-H322M lung 103% | HOP-62 NSCLC 101% | NCI-H460 lung 112% | HOP-92 NSCLC 95.1% | NCI-H522 lung 96.4% | A549/ATCC NSCLC 102% | 786-0 renal 102% | COLO 205 colon 105%

COc1cc(N2C(=O)[C@H](c3ccccc3)C2c2ccc(SC)cc2)cc(OC)c1OC (stereo not given in full)
inactive: NCI-H23 lung 16% | NCI-H226 lung 56.1% | NCI-H322M lung 37.7% | HOP-62 NSCLC 20.7%
active: NCI-H460 lung 4.99% | HOP-92 NSCLC -0.302% | NCI-H522 lung -9.45% | A549/ATCC NSCLC 4.39% | 786-0 renal 5.94% | COLO 205 colon -52%

CCCCCCNc1nc(NCCCCCC)c2[nH]c(NCCCCCC)nc2n1
active: NCI-H322M lung 1.94% | HOP-92 NSCLC -12.9% | NCI-H522 lung -42% | A549/ATCC NSCLC 7.63% | COLO 205 colon -2.12%
inactive: NCI-H23 lung 48.2% | NCI-H226 lung 92.1% | HOP-62 NSCLC 75.7% | NCI-H460 lung 48.1% | 786-0 renal 68.2%

COc1ccc2nc(Cl)c(/C=C/C(=O)c3ccc(NC(=O)CSc4nnc(-c5ccc(Cl)c(Cl)c5)n4-c4ccccc4)cc3)cc2c1
inactive: NCI-H23 lung 96.5% | NCI-H226 lung 96.8% | NCI-H322M lung 93.6% | HOP-62 NSCLC 83.2% | NCI-H460 lung 97.7% | HOP-92 NSCLC 67.8% | NCI-H522 lung 74.1% | A549/ATCC NSCLC 69.7% | 786-0 renal 92.3% | COLO 205 colon 101%

CCCCCCCCCCCCCCCCCCOc1ccccc1CC(=O)OCC[N+]1(C)CCOCC1
inactive: NCI-H23 lung 66.5% | NCI-H226 lung 49.8% | NCI-H322M lung 79.8% | HOP-62 NSCLC 55.6% | NCI-H460 lung 69.2% | HOP-92 NSCLC 44.2% | NCI-H522 lung 39.9% | A549/ATCC NSCLC 62.6% | 786-0 renal 68.3% | COLO 205 colon 65.6%

CC[C@]12C=CCN3CC[C@@]4(c5ccc(OC)cc5N(C)[C@H]4[C@@](O)(C(=O)OC)[C@@H]1OC(=O)CCCN1CCOCC1)[C@@H]32
inactive: NCI-H23 lung 106% | NCI-H226 lung 108% | NCI-H322M lung 106% | HOP-62 NSCLC 99.1% | NCI-H460 lung 111% | HOP-92 NSCLC 94.5% | NCI-H522 lung 100% | A549/ATCC NSCLC 101% | 786-0 renal 96.9% | COLO 205 colon 108%

CCCCCCC(CCCC)COC(=O)c1ccc(Cl)cc1 (stereo not given)
inactive: NCI-H23 lung 110% | NCI-H226 lung 92.8% | NCI-H322M lung 111% | HOP-62 NSCLC 119% | NCI-H460 lung 102% | HOP-92 NSCLC 89.5% | NCI-H522 lung 105% | A549/ATCC NSCLC 117% | 786-0 renal 103% | COLO 205 colon 108%

CCOC(=O)c1c(C)nc2ccccc2c1/C=C/c1ccc(OC)cc1
inactive: NCI-H23 lung 46.3% | NCI-H226 lung 61.8% | NCI-H322M lung 95.8% | HOP-62 NSCLC 71.8% | NCI-H460 lung 78.1% | HOP-92 NSCLC 44.5% | NCI-H522 lung 53.5% | A549/ATCC NSCLC 57.6% | 786-0 renal 77.8% | COLO 205 colon 83.6%

CN1CCCc2cc(/C=C3/SC(=S)N(CCc4ccc(O)cc4)C3=O)ccc21
inactive: NCI-H23 lung 94.1% | NCI-H226 lung 88.5% | NCI-H322M lung 95.1% | HOP-62 NSCLC 101% | NCI-H460 lung 95.1% | HOP-92 NSCLC 48.3% | NCI-H522 lung 43.8% | A549/ATCC NSCLC 87.3% | 786-0 renal 87.6% | COLO 205 colon 112%

CCC(C)Nc1ccc(NC(C)CC)cc1 (stereo not given)
active: COLO 205 colon 9.48%
inactive: NCI-H23 lung 74.5% | NCI-H226 lung 91.3% | NCI-H322M lung 86.4% | HOP-62 NSCLC 84.8% | NCI-H460 lung 101% | HOP-92 NSCLC 90.5% | NCI-H522 lung 54.9% | A549/ATCC NSCLC 94.7% | 786-0 renal 74%

O=C(CN1C(=O)NC2NC(=O)NC21)N/N=C/c1ccc(Cl)cc1Cl (stereo not given)
inactive: NCI-H23 lung 102% | NCI-H226 lung 95.6% | NCI-H322M lung 104% | HOP-62 NSCLC 114% | NCI-H460 lung 105% | HOP-92 NSCLC 125% | NCI-H522 lung 93.3% | A549/ATCC NSCLC 110% | 786-0 renal 96.6% | COLO 205 colon 125%

O=C(Nc1nc(C(=O)N2CCN(C(c3ccccc3)c3ccccc3)CC2)cs1)c1ccc(NC2CCCCC2)c([N+](=O)[O-])c1
inactive: NCI-H23 lung 77.2% | NCI-H226 lung 60.1% | NCI-H322M lung 91.6% | HOP-62 NSCLC 90.9% | NCI-H460 lung 99.6% | HOP-92 NSCLC 63.7% | NCI-H522 lung 67.3% | A549/ATCC NSCLC 93.2% | 786-0 renal 87.7% | COLO 205 colon 103%

O=C(O)CCCn1c(SCc2c(Cl)cccc2Cl)nc2ccsc2c1=O
inactive: NCI-H23 lung 33.6% | NCI-H226 lung 43.4% | NCI-H322M lung 48.3% | HOP-62 NSCLC 45.2% | NCI-H460 lung 10.2% | HOP-92 NSCLC 24.5% | A549/ATCC NSCLC 34.4% | 786-0 renal 23.9%
active: NCI-H522 lung -3.68% | COLO 205 colon 3.82%

Clc1nn2c(Cn3cnc4c(NCc5ccccc5)ncnc43)nnc2c2ccccc12
active: HOP-92 NSCLC 5.22%
inactive: NCI-H23 lung 53.6% | NCI-H226 lung 42.5% | NCI-H322M lung 21% | HOP-62 NSCLC 37.9% | NCI-H460 lung 34% | NCI-H522 lung 43.7% | A549/ATCC NSCLC 40% | 786-0 renal 40% | COLO 205 colon 35.1%

From PubChem BioAssay (NCI)
